# Measurements from paper PMC7862700, “An all-to-all approach to the identification of sequence-specific readers for epigenetic DNA modifications on cytosine”.
# Legend:
# Assay in all cases: DAPPL (digital affinity profiling via proximity ligation, sequencing); 10 mM Tris-HCl pH 7.5, 50 mM NaCl, 1 mM DTT, 4% glycerol, room temperature, 30 min; GST-TFs on glutathione beads, 16-mer random dsDNA library, 0.1% formaldehyde crosslink after washing; high values mean tight binding
# [1] = biological target: T1, FLI1 (Homo sapiens, UniProt Q01543 1-452); settings: protein: recombinant; tags: N-terminal GST; dsDNA, one strand shown
# T1 sequence: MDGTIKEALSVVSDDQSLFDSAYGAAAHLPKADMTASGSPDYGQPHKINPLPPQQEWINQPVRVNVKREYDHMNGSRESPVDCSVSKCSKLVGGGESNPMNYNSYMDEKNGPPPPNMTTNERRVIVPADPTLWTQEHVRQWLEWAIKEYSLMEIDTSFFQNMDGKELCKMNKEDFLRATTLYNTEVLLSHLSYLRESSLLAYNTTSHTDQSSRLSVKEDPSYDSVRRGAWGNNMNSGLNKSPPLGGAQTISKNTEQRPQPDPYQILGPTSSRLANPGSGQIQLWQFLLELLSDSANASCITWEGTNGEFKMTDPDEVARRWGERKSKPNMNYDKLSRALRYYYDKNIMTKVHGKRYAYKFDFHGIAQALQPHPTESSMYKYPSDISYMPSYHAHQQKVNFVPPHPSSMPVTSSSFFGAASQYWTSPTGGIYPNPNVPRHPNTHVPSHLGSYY
# In short: (§1)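 The binding signal reported is, for every hexamer, its read frequency for a factor over its read frequency for the tag-only sample. Reads came from pools of yeast-expressed, GST-fused human transcription factors on glutathione beads, barcoded with DNA and mixed with that sample, which were incubated with 200 nmole of a random double-stranded 16-mer DNA library in Tris/NaCl/DTT/glycerol buffer at room temperature for 30 min. After washing, the pools were crosslinked with 0.1% formaldehyde, proximity-ligated with BsaI/T4 ligase for 1 h at 37 °C, PCR-amplified and sequenced on an Illumina NextSeq500.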
# [2] = biological target: T2, ELK1 (Homo sapiens, UniProt P19419 1-428); settings: protein: recombinant; tags: N-terminal GST; dsDNA, one strand shown
# T2 sequence: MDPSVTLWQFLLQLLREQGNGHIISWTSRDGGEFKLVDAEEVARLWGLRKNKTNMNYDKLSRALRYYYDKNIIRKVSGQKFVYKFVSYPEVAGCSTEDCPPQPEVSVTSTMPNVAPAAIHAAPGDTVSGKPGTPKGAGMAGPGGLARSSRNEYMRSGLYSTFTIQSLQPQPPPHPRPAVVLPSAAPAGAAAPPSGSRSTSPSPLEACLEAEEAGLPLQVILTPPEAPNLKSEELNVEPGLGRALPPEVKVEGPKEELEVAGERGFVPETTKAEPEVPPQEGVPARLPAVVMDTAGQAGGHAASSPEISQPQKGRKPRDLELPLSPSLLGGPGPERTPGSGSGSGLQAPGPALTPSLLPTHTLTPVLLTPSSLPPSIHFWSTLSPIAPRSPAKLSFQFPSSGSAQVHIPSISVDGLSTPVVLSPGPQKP
# In short: as §1
# [3] = biological target: T3, GABPA (Homo sapiens, UniProt Q06546 1-454); settings: protein: recombinant; tags: N-terminal GST; dsDNA, one strand shown
# T3 sequence: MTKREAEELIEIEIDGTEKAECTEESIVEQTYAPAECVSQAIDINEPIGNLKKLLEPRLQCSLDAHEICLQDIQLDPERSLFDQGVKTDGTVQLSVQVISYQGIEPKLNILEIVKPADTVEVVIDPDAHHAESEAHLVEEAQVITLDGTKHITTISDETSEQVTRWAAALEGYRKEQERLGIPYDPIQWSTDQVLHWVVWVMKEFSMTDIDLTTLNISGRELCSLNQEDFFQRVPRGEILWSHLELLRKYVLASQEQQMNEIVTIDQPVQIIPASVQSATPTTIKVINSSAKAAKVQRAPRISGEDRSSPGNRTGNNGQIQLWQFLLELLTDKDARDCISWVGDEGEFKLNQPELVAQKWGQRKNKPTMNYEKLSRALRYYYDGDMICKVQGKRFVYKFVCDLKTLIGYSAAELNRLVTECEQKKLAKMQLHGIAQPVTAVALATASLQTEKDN
# In short: as §1
# [4] = biological target: T4, ERG (Homo sapiens, UniProt P11308 1-479); settings: protein: recombinant; tags: N-terminal GST; dsDNA, one strand shown
# T4 sequence: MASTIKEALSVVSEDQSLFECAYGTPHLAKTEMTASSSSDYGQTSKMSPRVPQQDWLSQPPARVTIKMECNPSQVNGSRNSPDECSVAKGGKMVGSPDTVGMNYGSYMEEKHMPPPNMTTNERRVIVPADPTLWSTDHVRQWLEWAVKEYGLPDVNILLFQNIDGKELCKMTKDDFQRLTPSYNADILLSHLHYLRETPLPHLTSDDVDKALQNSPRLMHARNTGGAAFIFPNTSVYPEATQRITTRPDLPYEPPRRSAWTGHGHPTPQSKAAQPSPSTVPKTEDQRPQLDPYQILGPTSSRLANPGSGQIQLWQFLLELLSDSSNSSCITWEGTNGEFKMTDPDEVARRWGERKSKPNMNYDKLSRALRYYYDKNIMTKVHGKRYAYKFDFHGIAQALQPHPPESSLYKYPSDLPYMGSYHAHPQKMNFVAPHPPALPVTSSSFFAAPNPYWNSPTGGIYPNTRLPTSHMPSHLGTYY
# In short: as §1
# [5] = biological target: ELF1 (Homo sapiens, UniProt P32519 1-619); settings: protein: recombinant; tags: N-terminal GST; dsDNA, one strand shown
# Sequence of ELF1 (P32519 whole entry): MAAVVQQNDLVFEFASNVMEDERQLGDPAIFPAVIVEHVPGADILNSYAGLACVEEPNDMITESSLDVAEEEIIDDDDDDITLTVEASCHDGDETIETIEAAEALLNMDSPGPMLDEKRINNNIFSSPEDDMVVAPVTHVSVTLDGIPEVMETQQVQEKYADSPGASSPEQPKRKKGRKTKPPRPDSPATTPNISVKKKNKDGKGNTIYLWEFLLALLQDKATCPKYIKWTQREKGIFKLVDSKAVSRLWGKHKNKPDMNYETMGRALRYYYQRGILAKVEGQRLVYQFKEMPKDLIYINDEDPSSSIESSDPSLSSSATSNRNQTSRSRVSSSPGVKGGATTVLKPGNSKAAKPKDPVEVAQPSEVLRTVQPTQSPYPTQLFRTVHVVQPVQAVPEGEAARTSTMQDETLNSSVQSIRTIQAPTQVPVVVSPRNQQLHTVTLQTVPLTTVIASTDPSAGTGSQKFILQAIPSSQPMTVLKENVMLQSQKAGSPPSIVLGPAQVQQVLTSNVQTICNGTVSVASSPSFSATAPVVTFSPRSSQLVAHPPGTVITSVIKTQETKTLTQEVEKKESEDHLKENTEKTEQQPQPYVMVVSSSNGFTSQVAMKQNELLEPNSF
# In short: as §1
# [6] = biological target: T5, EHF (Homo sapiens, UniProt Q9NZC4 1-300); settings: protein: recombinant; tags: N-terminal GST; dsDNA, one strand shown
# T5 sequence: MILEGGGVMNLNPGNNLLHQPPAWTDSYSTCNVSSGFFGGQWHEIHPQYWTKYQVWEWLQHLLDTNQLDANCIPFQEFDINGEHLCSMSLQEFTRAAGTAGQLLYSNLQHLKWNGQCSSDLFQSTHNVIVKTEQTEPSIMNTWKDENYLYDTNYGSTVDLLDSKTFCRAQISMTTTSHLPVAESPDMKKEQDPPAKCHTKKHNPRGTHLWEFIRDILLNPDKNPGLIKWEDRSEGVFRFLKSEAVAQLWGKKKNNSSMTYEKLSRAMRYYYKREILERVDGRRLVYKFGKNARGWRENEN
# In short: as §1
# [7] = biological target: SPI1 (Homo sapiens, UniProt P17947 1-270); settings: protein: recombinant; tags: N-terminal GST; dsDNA, one strand shown
# In short: as §1
# [8] = biological target: SPIB (Homo sapiens, UniProt Q01892 1-262); settings: protein: recombinant; tags: N-terminal GST; dsDNA, one strand shown
# Sequence of SPIB (Q01892 whole entry): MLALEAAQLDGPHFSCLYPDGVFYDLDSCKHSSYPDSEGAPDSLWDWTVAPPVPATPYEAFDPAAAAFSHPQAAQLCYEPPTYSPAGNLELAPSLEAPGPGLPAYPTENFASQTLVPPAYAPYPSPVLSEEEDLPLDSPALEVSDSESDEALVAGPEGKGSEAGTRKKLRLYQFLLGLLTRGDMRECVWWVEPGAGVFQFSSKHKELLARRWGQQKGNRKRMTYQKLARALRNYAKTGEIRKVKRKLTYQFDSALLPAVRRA
# In short: as §1
# [9] = biological target: T6, ELK3 (Homo sapiens, UniProt P41970 1-407); settings: protein: recombinant; tags: N-terminal GST; dsDNA, one strand shown
# T6 sequence: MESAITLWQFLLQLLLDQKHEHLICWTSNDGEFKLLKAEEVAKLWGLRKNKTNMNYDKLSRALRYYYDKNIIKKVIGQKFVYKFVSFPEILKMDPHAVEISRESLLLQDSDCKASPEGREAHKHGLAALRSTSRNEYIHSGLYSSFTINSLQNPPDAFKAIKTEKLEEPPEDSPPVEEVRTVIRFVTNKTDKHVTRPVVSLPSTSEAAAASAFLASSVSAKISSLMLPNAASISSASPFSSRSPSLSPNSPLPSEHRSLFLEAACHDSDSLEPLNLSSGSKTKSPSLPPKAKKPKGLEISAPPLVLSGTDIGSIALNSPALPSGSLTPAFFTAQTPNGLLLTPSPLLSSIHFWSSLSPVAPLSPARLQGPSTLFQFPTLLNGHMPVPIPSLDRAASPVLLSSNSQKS
# In short: as §1
# [10] = biological target: T7, FEV (Homo sapiens, UniProt Q99581 1-238); settings: protein: recombinant; tags: N-terminal GST; dsDNA, one strand shown
# T7 sequence: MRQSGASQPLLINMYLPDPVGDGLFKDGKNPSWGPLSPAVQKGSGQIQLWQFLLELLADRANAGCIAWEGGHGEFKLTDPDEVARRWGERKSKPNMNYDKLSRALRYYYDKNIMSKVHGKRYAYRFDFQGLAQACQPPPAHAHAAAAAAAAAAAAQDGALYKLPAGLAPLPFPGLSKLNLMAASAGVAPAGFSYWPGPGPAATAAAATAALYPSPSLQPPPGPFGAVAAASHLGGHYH
# In short: as §1
# [11] = biological target: ETV5 (Homo sapiens, UniProt P41161 1-510); settings: protein: recombinant; tags: N-terminal GST; dsDNA, one strand shown
# Sequence of ETV5 (P41161 whole entry): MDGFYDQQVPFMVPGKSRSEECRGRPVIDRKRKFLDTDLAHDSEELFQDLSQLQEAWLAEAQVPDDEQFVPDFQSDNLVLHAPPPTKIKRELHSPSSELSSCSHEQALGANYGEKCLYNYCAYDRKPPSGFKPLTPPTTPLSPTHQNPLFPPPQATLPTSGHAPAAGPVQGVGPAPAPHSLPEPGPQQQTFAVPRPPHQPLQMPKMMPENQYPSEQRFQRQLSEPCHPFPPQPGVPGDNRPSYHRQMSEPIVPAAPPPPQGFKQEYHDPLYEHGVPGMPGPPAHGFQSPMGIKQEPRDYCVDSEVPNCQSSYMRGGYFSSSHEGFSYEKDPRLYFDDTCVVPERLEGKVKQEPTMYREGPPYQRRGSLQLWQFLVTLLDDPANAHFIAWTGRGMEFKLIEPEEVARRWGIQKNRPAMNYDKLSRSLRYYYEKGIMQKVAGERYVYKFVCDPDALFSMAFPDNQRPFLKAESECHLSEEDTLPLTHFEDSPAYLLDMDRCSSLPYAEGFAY
# In short: as §1
# [12] = biological target: HSF1 (Homo sapiens, UniProt Q00613 1-529); settings: protein: recombinant; tags: N-terminal GST; chain copies: 3; dsDNA, one strand shown
# Sequence of HSF1 (Q00613 whole entry): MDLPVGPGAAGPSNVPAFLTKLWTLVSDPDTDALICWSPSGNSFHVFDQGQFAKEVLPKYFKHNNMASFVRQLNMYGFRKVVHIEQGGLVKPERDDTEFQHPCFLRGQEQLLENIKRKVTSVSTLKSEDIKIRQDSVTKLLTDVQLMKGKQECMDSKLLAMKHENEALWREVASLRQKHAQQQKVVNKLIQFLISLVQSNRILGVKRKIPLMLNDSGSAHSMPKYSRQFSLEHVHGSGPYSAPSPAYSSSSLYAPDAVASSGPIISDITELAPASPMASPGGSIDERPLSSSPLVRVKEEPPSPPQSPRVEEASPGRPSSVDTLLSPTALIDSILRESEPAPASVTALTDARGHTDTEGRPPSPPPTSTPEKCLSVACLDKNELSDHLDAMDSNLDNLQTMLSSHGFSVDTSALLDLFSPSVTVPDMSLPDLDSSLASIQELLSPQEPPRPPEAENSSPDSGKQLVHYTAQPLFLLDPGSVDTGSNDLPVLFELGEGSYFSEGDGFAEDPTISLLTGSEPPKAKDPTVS
# In short: as §1
# [13] = biological target: T8, SPIC (Homo sapiens, UniProt Q8N5J4 1-248); settings: protein: recombinant; tags: N-terminal GST; dsDNA, one strand shown
# T8 sequence: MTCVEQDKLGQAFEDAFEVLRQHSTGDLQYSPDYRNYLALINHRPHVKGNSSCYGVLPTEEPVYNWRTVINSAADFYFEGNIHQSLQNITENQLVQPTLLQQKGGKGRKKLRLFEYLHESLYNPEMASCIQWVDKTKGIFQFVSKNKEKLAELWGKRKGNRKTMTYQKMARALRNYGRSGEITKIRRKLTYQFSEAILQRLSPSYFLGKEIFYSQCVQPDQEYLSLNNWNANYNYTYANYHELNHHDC
# In short: as §1
# [14] = biological target: ELF4 (Homo sapiens, UniProt Q99607 1-663); settings: protein: recombinant; tags: N-terminal GST; dsDNA, one strand shown
# Sequence of ELF4 (Q99607 whole entry): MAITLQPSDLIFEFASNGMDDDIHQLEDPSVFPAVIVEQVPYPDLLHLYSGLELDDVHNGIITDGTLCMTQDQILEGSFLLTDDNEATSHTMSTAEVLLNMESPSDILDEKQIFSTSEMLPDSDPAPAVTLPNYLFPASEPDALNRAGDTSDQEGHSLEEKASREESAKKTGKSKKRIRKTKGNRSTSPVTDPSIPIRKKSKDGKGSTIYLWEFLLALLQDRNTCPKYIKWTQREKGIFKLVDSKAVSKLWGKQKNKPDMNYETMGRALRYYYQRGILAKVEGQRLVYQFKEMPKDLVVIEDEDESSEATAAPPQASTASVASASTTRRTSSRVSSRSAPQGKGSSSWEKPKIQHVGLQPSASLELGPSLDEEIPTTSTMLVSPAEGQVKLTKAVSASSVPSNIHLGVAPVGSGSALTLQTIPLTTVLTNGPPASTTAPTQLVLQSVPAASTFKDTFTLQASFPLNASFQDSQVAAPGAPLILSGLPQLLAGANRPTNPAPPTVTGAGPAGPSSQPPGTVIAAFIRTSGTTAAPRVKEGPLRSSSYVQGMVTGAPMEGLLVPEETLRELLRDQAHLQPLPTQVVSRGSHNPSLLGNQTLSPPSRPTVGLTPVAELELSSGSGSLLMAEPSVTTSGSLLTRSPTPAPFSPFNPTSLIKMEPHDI
# In short: as §1
# [15] = biological target: T9, ELK4 (Homo sapiens, UniProt P28324-2 1-405); settings: protein: recombinant; tags: N-terminal GST; dsDNA, one strand shown
# T9 sequence: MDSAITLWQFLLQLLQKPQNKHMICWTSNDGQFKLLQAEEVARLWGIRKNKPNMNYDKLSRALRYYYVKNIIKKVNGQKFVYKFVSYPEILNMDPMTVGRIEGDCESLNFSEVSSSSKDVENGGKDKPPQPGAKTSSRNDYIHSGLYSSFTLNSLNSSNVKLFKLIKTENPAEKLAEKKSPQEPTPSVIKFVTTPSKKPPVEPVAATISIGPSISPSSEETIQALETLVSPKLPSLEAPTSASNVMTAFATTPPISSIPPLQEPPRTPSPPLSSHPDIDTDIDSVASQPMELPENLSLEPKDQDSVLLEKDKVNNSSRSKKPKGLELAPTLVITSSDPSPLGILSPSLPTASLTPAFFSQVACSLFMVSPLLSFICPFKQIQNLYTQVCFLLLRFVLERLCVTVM
# In short: as §1
# [16] = biological target: T10, ETV2 (Homo sapiens, UniProt O00321 1-342); settings: protein: recombinant; tags: N-terminal GST; dsDNA, one strand shown
# T10 sequence: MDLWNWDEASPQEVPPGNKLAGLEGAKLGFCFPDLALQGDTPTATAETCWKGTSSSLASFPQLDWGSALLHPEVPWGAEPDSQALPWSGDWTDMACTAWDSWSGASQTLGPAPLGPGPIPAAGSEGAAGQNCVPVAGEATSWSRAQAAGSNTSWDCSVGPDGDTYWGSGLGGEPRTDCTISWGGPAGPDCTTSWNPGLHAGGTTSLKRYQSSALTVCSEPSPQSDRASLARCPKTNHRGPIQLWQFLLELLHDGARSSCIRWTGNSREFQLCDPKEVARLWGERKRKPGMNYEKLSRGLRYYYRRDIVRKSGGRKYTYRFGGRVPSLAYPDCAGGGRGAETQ
# In short: as §1
# [17] = biological target: T11, ELF3 (Homo sapiens, UniProt P78545 1-371); settings: protein: recombinant; tags: N-terminal GST; dsDNA, one strand shown
# T11 sequence: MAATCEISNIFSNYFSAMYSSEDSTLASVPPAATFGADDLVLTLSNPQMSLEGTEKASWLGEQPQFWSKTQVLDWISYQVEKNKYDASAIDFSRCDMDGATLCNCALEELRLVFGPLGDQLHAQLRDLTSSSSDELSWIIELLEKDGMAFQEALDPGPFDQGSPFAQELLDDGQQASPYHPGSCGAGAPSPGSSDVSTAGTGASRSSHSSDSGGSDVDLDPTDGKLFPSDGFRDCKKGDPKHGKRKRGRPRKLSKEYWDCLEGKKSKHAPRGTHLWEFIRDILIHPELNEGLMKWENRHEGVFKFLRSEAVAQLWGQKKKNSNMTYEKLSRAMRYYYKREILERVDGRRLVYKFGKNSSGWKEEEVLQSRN
# In short: as §1
# [18] = biological target: ETV1 (Homo sapiens, UniProt P50549 1-477); settings: protein: recombinant; tags: N-terminal GST; dsDNA, one strand shown
# Sequence of ETV1 (P50549 whole entry): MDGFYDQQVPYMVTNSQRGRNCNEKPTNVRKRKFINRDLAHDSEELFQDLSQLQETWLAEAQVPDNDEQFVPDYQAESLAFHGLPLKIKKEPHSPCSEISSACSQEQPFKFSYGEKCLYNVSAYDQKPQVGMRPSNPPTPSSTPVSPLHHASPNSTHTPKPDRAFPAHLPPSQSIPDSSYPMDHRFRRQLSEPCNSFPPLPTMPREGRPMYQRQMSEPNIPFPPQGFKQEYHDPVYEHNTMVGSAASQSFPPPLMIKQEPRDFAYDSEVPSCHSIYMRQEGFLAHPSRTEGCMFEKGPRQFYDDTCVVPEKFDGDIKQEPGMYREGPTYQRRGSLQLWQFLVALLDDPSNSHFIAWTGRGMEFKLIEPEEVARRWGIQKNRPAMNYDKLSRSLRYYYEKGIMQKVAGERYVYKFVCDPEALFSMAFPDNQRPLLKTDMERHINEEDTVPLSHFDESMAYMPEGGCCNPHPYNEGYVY
# In short: as §1
sequence,measurement,setting,value
AAGGAA,binding signal,[1],"1.19 fold enrichment (6-mer frequency, TF over GST control)"
same,binding signal,[2],"1.27 fold enrichment (6-mer frequency, TF over GST control)"
same,binding signal,[3],"1.2 fold enrichment (6-mer frequency, TF over GST control)"
same,binding signal,[4],"1.44 fold enrichment (6-mer frequency, TF over GST control)"
same,binding signal,[5],"1.25 fold enrichment (6-mer frequency, TF over GST control)"
same,binding signal,[6],"1.48 fold enrichment (6-mer frequency, TF over GST control)"
same,binding signal,[7],"1.48 fold enrichment (6-mer frequency, TF over GST control)"
same,binding signal,[8],"1.29 fold enrichment (6-mer frequency, TF over GST control)"
same,binding signal,[9],"1.21 fold enrichment (6-mer frequency, TF over GST control)"
same,binding signal,[10],"1.19 fold enrichment (6-mer frequency, TF over GST control)"
same,binding signal,[11],"1.35 fold enrichment (6-mer frequency, TF over GST control)"
same,binding signal,[12],"1.17 fold enrichment (6-mer frequency, TF over GST control)"
same,binding signal,[13],"1.36 fold enrichment (6-mer frequency, TF over GST control)"
same,binding signal,[14],"1.25 fold enrichment (6-mer frequency, TF over GST control)"
same,binding signal,[15],"1.12 fold enrichment (6-mer frequency, TF over GST control)"
same,binding signal,[16],"1.31 fold enrichment (6-mer frequency, TF over GST control)"
same,binding signal,[17],"1.66 fold enrichment (6-mer frequency, TF over GST control)"
same,binding signal,[18],"1.24 fold enrichment (6-mer frequency, TF over GST control)"
